# Reference: PubChem BioAssay
# Calls of active or inactive are those of the source. Unless noted, the rule behind the calls is not given here.
# Legend:
# [1] = test system: XIP peptide (Xip251-270) binding; test: small-molecule binders of XIP peptide, primary screen, biochemical, small-molecule microarray, fluorescence 635/667 nm, 0.1 µg/mL protein (AID 1182); settings: fluorescent protein binding, 635 nm, higher = more signal, called active from +8 up or from −8 down
# XIP peptide (Xip251-270) = test: small-molecule binders of XIP peptide, primary screen, biochemical, small-molecule microarray, fluorescence 635/667 nm, 0.5 µg/mL protein (AID 1183); settings: small-molecule microarray binding, fluorescence 635 nm; higher = more signal
# [2] = Plasmodium falciparum growth inhibition, primary screen, strain 3D7, DAPI fluorescence, 100 nL (AID 1184);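 note: parasites grown inside human red blood cells in medium with human serum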; settings: P. falciparum 3D7 growth, 3 d, higher = more signal
# [3] = molecular target: Homeobox protein Hox-A13 (Mus musculus) (UniProt Q62424); test: inhibitors of HoxA13-DNA binding, primary screen, biochemical, fluorescence polarization, labeled oligonucleotide (AID 1185); settings: 15 min, higher = more signal, called active from +8 up or from −8 down
# [4] = inhibitors of hydroxyurea-induced Chk1 phosphorylation, primary screen, imaging, HeLa, phospho-Chk1 antibody, percent positive cells (AID 1186); settings: hydroxyurea-induced phospho-Chk1 immunofluorescence imaging, higher = more signal
# [5] = inhibitors of hydroxyurea-induced Chk1 phosphorylation, primary screen, imaging, HeLa, phospho-Chk1 nuclear intensity (AID 1187); settings: hydroxyurea-induced phospho-Chk1 immunofluorescence imaging, higher = more signal
# Homeobox protein Hox-A13 (Mus musculus), sequence (Q62424 whole entry, looked up): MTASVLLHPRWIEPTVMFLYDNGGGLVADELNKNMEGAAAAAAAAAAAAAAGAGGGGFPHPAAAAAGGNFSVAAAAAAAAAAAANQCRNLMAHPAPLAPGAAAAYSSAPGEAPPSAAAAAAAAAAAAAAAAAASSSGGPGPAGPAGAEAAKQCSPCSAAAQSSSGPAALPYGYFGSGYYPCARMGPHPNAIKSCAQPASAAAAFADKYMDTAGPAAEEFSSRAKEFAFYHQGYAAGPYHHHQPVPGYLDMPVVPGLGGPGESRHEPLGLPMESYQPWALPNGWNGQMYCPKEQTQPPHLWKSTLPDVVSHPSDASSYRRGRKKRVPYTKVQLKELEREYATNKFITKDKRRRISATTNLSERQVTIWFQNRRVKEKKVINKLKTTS
SMILES,composite z-score [1],composite z-score (XIP peptide (Xip251-270)),z-score [2],z-score [3],z-score [4],z-score [5]
C[C@@H]1ON(c2ccc(I)cc2)[C@H](c2cccc(NC(=O)OCC3c4ccccc4-c4ccccc43)c2)[C@H]1C(=O)N1C(=O)OC[C@H]1Cc1ccccc1,-0.283 (inactive),0.771,-1.27,2.16 (inactive),0.095 (inactive),0.0287 (inactive)
COC(=O)C1=CC(CCCO)=CC(c2cccs2)N(Cc2cc3c(cc2Br)OCO3)C=C1C(=O)OC (stereo not drawn),1.07 (inactive),0.763,-1.26,-4.49 (inactive),0.132 (inactive),0.454 (inactive)
CC(C)C(=C=CC[C@H](O)c1ccccc1OCCO)C[C@H](O)COCc1ccccc1,-0.182 (inactive),0.619,-1.78,-4.94 (inactive),0.233 (inactive),-0.371 (inactive)
COC(=O)c1cccc([C@H]2OC(=CC(=O)OC(C)C)C[C@@H](c3cccc(C(=O)OC)c3)O2)c1,0.308 (inactive),0.713,-0.832,-4.13 (inactive),-0.504 (inactive),-1.39 (inactive)
COCCCNC(=O)[C@@]1(Sc2ccc(C)cc2)CC(=O)N(Cc2ccccc2C(F)(F)F)[C@@H]1c1ccc(CO)cc1I,0.814 (inactive),-0.251,-0.284,-2.03 (inactive),0.26 (inactive),0.204 (inactive)
CN(C)CCCCNC(=O)[C@H]1C[C@H]2C(=O)N3CCC[C@H]3C(=O)N2[C@H]1c1cccc(OCCO)c1,0.683 (inactive),0.629,0.0172,-3.86 (inactive),-0.322 (inactive),0.0695 (inactive)
O=C1C2C=CC(C(O)c3c(F)cccc3Cl)N(Nc3ccc([N+](=O)[O-])cc3)C2C(=O)N1c1ccccc1 (stereo not drawn),1.03 (inactive),0.878,-0.545,-3.05 (inactive),0.982 (inactive),1.09 (inactive)
CCCCCC1=C2CNC(Cc3ccccc3)(C(=O)OC)C=C2C(C)C1=O (stereo not drawn),-0.186 (inactive),0.247,-0.662,-8.44 (active),1.14 (inactive),0.846 (inactive)
O=C1O[C@H](c2ccccc2)[C@H](c2ccccc2)N2[C@H]1[C@@H](C(=O)O)[C@]1(C(=O)Nc3ccc(C#CCCO)cc31)[C@H]2c1ccc(OCCO)cc1,0.671 (inactive),0.856,-0.481,-5.39 (inactive),-0.255 (inactive),-0.132 (inactive)
C=C(COC)/C(=C/C[C@@H](OC(C)=O)c1ccccc1OCCO)c1cnc2ccccc2c1,0.534 (inactive),0.69,-2.92,-5.76 (inactive),-0.5 (inactive),-0.376 (inactive)
O=C1C=C(c2ccccc2)C(=O)C2=C1CC([C@H]1Oc3ccccc3S(=O)(=O)N3CCC[C@@H]13)=CC2,-0.0015 (inactive),-0.0733,-3.16,-3.85 (inactive),0.079 (inactive),0.334 (inactive)
C=CCOC(=O)[C@@H]1[C@H]2C(=O)O[C@H](c3ccccc3)[C@H](c3ccccc3)N2[C@H](c2ccc(OCCOC(=O)[C@H]3C[C@H]4C(=O)N5CCC[C@H]5C(=O)N4[C@H]3c3cccc(OCCO)c3)cc2)[C@@]12C(=O)Nc1ccc(I)cc12,0.781 (inactive),0.875,-0.441,0.634 (inactive),-0.479 (inactive),-0.434 (inactive)
C=C(C)[C@@H]1CC=C(C(O)C2C=CC3C(=O)N(c4ccccc4)C(=O)C3N2Nc2ccc([N+](=O)[O-])cc2)CC1 (stereo partly drawn),0.26 (inactive),-0.0122,-1.26,-1.49 (inactive),0.248 (inactive),0.0235 (inactive)
Cc1ccc(S[C@]2(C(=O)NCC(F)(F)F)CC(=O)N(Cc3ccccc3C(F)(F)F)[C@@H]2c2ccc(CO)cc2)cc1,0.859 (inactive),0.843,0.186,-1.74 (inactive),0.145 (inactive),0.518 (inactive)
CC(C)c1nc2cc(Br)ccc2c(=O)o1,0.697 (inactive),0.355,-0.795,-0.27 (inactive),-0.0165 (inactive),0.0785 (inactive)
O=C(N1CCOCC1)[C@@]1(Cc2ccccc2)COC(c2ccc(OCCCO)cc2)=N1,0.509 (inactive),0.52,-1.99,-5.19 (inactive),-0.42 (inactive),-0.504 (inactive)
COc1ccccc1CN1C(=O)c2ccccc2[C@](Cc2ccccc2I)(C(=O)NCC(C)C)[C@@H]1c1ccc(CO)cc1,0.935 (inactive),0.932,-0.409,-3.82 (inactive),-0.287 (inactive),-0.208 (inactive)
CN(C)c1ccc(C(O)C2C=CC3C(=O)N(Cc4ccccc4)C(=O)C3N2n2cnnc2)cc1 (stereo not drawn),3 (inactive),-0.23,0.736,-0.863 (inactive),-1.39 (inactive),-1.58 (inactive)
